Data published in PubChem BioAssay (Tox21).
Records with an inconclusive call do not appear. A call without a number means that no potency is given here. Values without a mark were called inactive. Active and inactive are the calls of the source. The call rests on the fitted dose curve.

Experiment: p53 small molecule agonists, cell-based qHTS assay with rat liver microsomes (AID 1963578)
Settings: HCT-116 p53RE-bla, beta-lactamase ratio, 16 h; series mostly up to 66 µM
Text: U.S. Tox21 Program National Center for Advancing Translational Sciences [NCATS] Division of Preclinical Innovation [DPI] U.S. Environmental Protection Agency [EPA] National Institutes of Environmental Health Sciences [NIEHS] National Toxicology Program [NTP] U.S. Food and Drug Administration [FDA] Tox21 Assay Overview: p53, a tumor suppressor protein, is activated following cellular insult, including DNA damage and other cellular stresses. The activation of p53 regulates cell fate by inducing DNA repair, cell cycle arrest, apoptosis, or cellular senescence. The activation of p53, therefore, is a good indicator of DNA damage and other cellular stresses. […] The activation of the reporter gene under culture conditions can be detected by fluorescence intensity. This cell line was used to screen the Tox21 10K compound library in the condition of presence of rat liver microsomes and to identify agonists that activate the p53 signaling pathway after in vitro metabolic activation (Ooka et al., Archive of Toxicology 96:1975-1987, 2022).
Tox21 Assay Protocol Summary: The p53RE-bla cells were dispensed at 4,000cells/3ul/well in 1536-well black-clear bottom plates. After the assay plates were incubated at 37 C, 5% CO2 incubator for 5 hours, 23 nL of compounds dissolved in DMSO, positive controls or DMSO only was transferred to the assay plate. Following compound addition, 3 uL of rat liver microsomes (Molecular Toxicology, Boone, NC) at final concentration of 0.5 mg/mL and 1uL of Beta-Nicotinamide adenine dinucleotide 2-phosphate (NADPH) at final concentration of 0.5 mg/mL were transferred to the assay plate. The plates were incubated at 37 C for 16 hours. 1 uL of LiveBLAzer detection mixture was added to each well and the plates were incubated at room temperature in the dark for 2 h.
Potency means the concentration at half of the fitted maximal effect.

Compound	Potency	activation
NC(CSCC(=O)O)C(=O)O (stereo not given)	inactive	
CN1CCCN=C1/C=C/c1cccs1	inactive	
CC(C)(C)c1csc(-c2cc3cc(OCc4ccccc4CC(=O)O)ccc3o2)n1	inactive	
CCCCCCCCCc1ccc(OCCOCCO)cc1	inactive	
O=C(c1ccccc1)c1ccc(O)cc1O	inactive	
CC(=O)/C(C)=C/C1C(C)=CCCC1(C)C (stereo not given)	inactive	
CCCCCC1Nc2cc(C(F)(F)F)c(S(N)(=O)=O)cc2S(=O)(=O)N1 (stereo not given)	inactive	
CCCCC(CC)CNC(=O)CC(C)OC(=O)CCC(=O)O (stereo not given)	inactive	
Cc1cc(Cl)c(C)cc1Cl	inactive	
CCN1CCOCC1	inactive	
c1coc(Cn2cccc2)c1	inactive	
COc1cc([N+](=O)[O-])ccc1N	inactive	
CCCCCCCCC(CCCCCC)C(=O)O (stereo not given)	inactive	
CCc1cc(SCc2sc(-c3ccc(C(F)(F)F)cc3)nc2CN2CCN(c3ccc(OC)cc3)CC2)ccc1OCC(=O)O	inactive	
Clc1ccc2nsnc2c1NC1=NCCN1	inactive	
NC(=O)CCCCC1CCSS1 (stereo not given)	inactive	
c1ccc(-c2ccccc2-c2ccccc2)cc1	inactive	
Cc1ccc(NC(=O)c2ccc(CN3CCN(C)CC3)cc2)cc1Nc1nccc(-c2cccnc2)n1	inactive	
O=C(NCC(O)CO)c1c(I)c(C(=O)NCC(O)CO)c(I)c(N(CCO)C(=O)CO)c1I (stereo not given)	inactive	
Oc1ccc(Cc2ccccc2)cc1	inactive	

Compound	Potency	activation
O=C(O)CN(CCN(CC(=O)O)CC(=O)O)CC(=O)O		-7.74% [at 2.33 µM]
C1=CC2C3C=CC(C3)C2C1 (stereo not given)	inactive	
Cc1cccc(Br)c1	inactive	
CN1CCC[C@@H]1CCO[C@](C)(c1ccccc1)c1ccc(Cl)cc1	inactive	
CCCCCOC(=O)CCCCC	inactive	
Oc1ccc(-c2ccccc2)c(Cl)c1	inactive	
C[C@H]1C[C@H]2[C@@H]3CCC4=CC(=O)C=C[C@]4(C)[C@@]3(Cl)[C@@H](O)C[C@]2(C)[C@@]1(O)C(=O)CO	inactive	
Cc1cc2c(cc1C(F)(F)F)N(C(=O)Nc1ccc(Oc3cccnc3C)nc1)CC2	inactive	
CN(C)CC/C=C1\c2ccccc2COc2ccccc21	inactive	
CC[C@@H]([C@H](C)O)n1ncn(-c2ccc(N3CCN(c4ccc(OC[C@@H]5CO[C@@](Cn6cncn6)(c6ccc(F)cc6F)C5)cc4)CC3)cc2)c1=O	inactive	
Cc1cc([N+](=O)[O-])ccc1N	inactive	
O=c1cc(-c2ccccc2)oc2cc(O)cc(O)c12	inactive	
O=Cc1ccc(Cl)c([N+](=O)[O-])c1	inactive	
CCN(Cc1cccc(S(=O)(=O)O)c1)c1ccc(C(=C2C=CC(=[N+](CC)Cc3cccc(S(=O)(=O)O)c3)C=C2)c2ccccc2S(=O)(=O)[O-])cc1	inactive	
CC1C2CC(CC2C2CCCC(O)C2)C1(C)C (stereo not given)	inactive	
CCCCCC	inactive	
CNCc1cc(F)ccc1Oc1ccc(Cl)c(Cl)c1	inactive	
COCCOC[C@H](CC1(C(=O)NC2CCC(C(=O)O)CC2)CCCC1)C(=O)Oc1ccc2c(c1)CCC2 (stereo not given in full)	inactive	
COC(=O)C1=C(C)NC(COC(N)=O)=C(C(=O)OC(C)C)C1c1cccc(Cl)c1Cl (stereo not given)	19.9 µM (active)	
CCCN(CCc1cccs1)[C@H]1CCc2c(O)cccc2C1	inactive	
